D2 PAM-1 – Beta-Arrestin HTS for Positive Allosteric Modulators of the Human D2 Dopamine Receptor: Potentiators | D(2) dopamine receptor (Homo sapiens), P14416 | DiscoveRx D2 beta-arrestin cells, luminescence, 90 min; 100% = 57 uM dopamine signal | potentiation, % (test concentration not listed) | 0.23% of 360,000 active | AID 624464, 2012; in the data active means potentiation above about 50%
Target sequence (P14416 whole entry, looked up): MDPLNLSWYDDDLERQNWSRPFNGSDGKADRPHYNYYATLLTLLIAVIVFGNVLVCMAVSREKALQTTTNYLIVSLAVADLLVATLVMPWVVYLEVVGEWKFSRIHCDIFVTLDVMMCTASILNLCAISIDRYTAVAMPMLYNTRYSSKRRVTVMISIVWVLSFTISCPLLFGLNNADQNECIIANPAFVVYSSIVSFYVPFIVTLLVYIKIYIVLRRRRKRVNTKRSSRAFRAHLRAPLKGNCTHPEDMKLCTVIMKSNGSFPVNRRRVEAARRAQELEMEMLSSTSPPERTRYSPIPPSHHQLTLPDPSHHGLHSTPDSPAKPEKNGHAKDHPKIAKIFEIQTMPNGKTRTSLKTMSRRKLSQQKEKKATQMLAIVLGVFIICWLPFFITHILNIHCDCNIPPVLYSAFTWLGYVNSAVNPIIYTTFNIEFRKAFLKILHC
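PathHunter beta-arrestin assay in DiscoveRx D2 cells. Compounds were added with an EC20 of dopamine (50 nM final) for 90 min at 37 deg C. Luminescence was read 1 h after detection reagent, with 57 uM dopamine as the EC100 control.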
D2 ag-1 – HTS Assay for Allosteric Agonists of the Human D2 Dopamine Receptor: Primary Screen for Agonists; D(2) dopamine receptor (Homo sapiens), P14416; HEK293 T-REx D2 cells, calcium flux agonist mode; activation, % at 2 µM; 0.53% of 340,000 active; AID 485358, 2010;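 active means activation over 3 SD above normal in the single-dose calcium agonist read, cut at about 30% in these data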; further: 0% is about no effect
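HEK293 Trex D2 cells, tetracycline-induced, o/n 30 C 5% CO2; no-wash Ca dye, RT 30–90 min; 10-cycle baseline, 23 nl cpd added, kinetic Ca read 180 s; agonist hits = positive Ca response.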
D2 ag-2 – Beta-Arrestin HTS for Positive Allosteric Modulators of the Human D2 Dopamine Receptor: Agonists. D(2) dopamine receptor (Homo sapiens), P14416. DiscoveRx PathHunter D2 beta-arrestin, luminescence, 90 min; 100% = 57 uM dopamine signal. activation, % (test concentration not listed). 0.084% of 360,000 active; in the data active means activation above about 40%
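Agonist mode: compounds alone added to overnight-plated D2 PathHunter cells for 90 min at 37 C, with 57 uM final dopamine (EC100) defining full response. Beta-arrestin recruitment detected by chemiluminescent reagent, read after 1 h at ambient temperature.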
D2 antag – HTS Assay for Allosteric Antagonists of the Human D2 Dopamine Receptor: Primary Screen for Antagonists. HEK293 TREx D2 cells, calcium flux, dopamine EC80. AID 485344, 2010. 2% of 340,000 active. inhibition, % at 10 µM; in the data active means inhibition above about 30%; inactive means below that, where a call was filed; further: 0% is about no effect
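Read-out: kinetic calcium fluorescence (1 cycle/s) in inducible HEK293 T-REx D2 cells after an EC80 dopamine addition that followed 180 s compound preincubation. Loss of the dopamine response indicates antagonism.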
D2 PAM-2 – HTS Assay for Positive Allosteric Modulators of the Human D2 Dopamine Receptor: Primary Screen for Potentiators; potentiation, % at 10 µM; AID 485347, 2010; HEK293 T-REx D2, calcium flux, EC20 dopamine potentiation; D(2) dopamine receptor (Homo sapiens), P14416; 0.34% of 340,000 active;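 active means potentiation over 3 SD above the plate norm, cut at about 30% in these data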; further: 0% is about no effect
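Tetracycline-induced Hek293 Trex D2 cells, force-coupled to calcium, loaded with no-wash calcium dye. Compound added with 180 s kinetic read for agonism, then EC20 dopamine and a further 180 s read for potentiation.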
The depositor's hits bear a star; . = not tested or not shown. In the library only some 2.4% were active in any assay of this set; here they are far more common.

SMILES	D2 PAM-1	D2 ag-1	D2 ag-2	D2 antag	D2 PAM-2
COc1ccc(NC(=O)c2ccco2)cc1NC(=O)c1cc(OC)c(OC)c(OC)c1	.	-1	.	.	-7
O=C(CN1CCC(C(=O)c2ccc(F)cc2)CC1)Nc1ccc(F)cc1	-34	0	-2	10	-25
COc1cc(-c2coc3c(C(=O)NCc4ccc(OC)c(OC)c4)cccc23)ccc1O	-7	.	68*	.	.
O=C(c1cccs1)N1CCN(C(=O)C2CCCO2)CC1 (stereo not given)	-1	7	-1	37*	-7
Cc1ccccc1C(=O)NCc1nnc(SCC(=O)N2CCN(c3ccccc3)CC2)n1C	-6	-1	-6	39*	0
CCOc1ccc(NC(=O)CN2CCN(CC(=O)Nc3ccc(OC)cc3OC)CC2)cc1	7	0	6	32*	8
COc1ccc(N2CCN(C(=O)CCc3c[nH]c4ccccc34)CC2)cc1	-1	2	5	19	1
CCOc1ccccc1N1CCN(Cc2cn[nH]c2-c2ccc(F)cc2)CC1	-4	22	-2	81*	-22
CN(CC(=O)Nc1ccc(S(=O)(=O)N2CCCC2)cc1)CC(=O)Nc1ccc(F)c(F)c1F	0	2	1	12	6
O=C1CC(=C(c2ccccc2)c2ccccc2)C(=O)N1CCCN1CCN(c2cccc(Cl)c2)CC1	-20	-1	3	11	-6
CC(C)(C)NC(=O)CCN(/N=C/c1ccccc1F)C1=NS(=O)(=O)c2ccccc21	-4	0	-3	-3	11
COc1ccc(CCNC(=O)CCn2c(=O)c3ccccc3n(Cc3c(C)cc(C)cc3C)c2=O)cc1OC	.	-1	.	.	.
COC(=O)NC1(C(F)(F)F)C(=O)NC(C)=C1C(=O)OC (stereo not given)	-10	1	0	-4	39*
CC(C)CN(CCCNC(=O)CC1Oc2ccccc2NC1=O)CC(C)C (stereo not given)	4	0	3	22	-6
O=C(Cn1nnc(-c2ccccc2F)n1)N1CCCCC1	0	.	-4	.	.
Cc1ccc(NC(=O)CC2S/C(=N/N=C/c3ccco3)NC2=O)cc1Cl (stereo not given)	-9	1	0	33*	-2
CN(c1ccccc1)S(=O)(=O)c1ccc(C(=O)NCc2ccccc2CN2CCCC2)cc1	-37	0	-2	0	-20
C/C(=N\NC(=O)c1nnn(-c2nonc2N)c1-c1cccs1)c1ccc(C)cc1	1	8	-9	11	7
NC(=O)CC(NC(=O)Cc1cccc2ccccc12)c1ccc(NC2CCN(Cc3ccccc3)CC2)c([N+](=O)[O-])c1 (stereo not given)	-15	0	-3	32*	-3
COc1ccccc1CC(NC(C)=O)C(=O)N1CCN(C(=O)c2cccs2)CC1 (stereo not given)	-7	7	-2	-6	-10
COc1ccc(/C=C/C(=O)c2ccc(C(=O)/C=C/c3ccc(OC)c(OC)c3)cc2)cc1OC	-2	3	6	34*	1
CC1CCN(CCOCCOc2ccc(Cl)cc2Br)CC1	-31	0	-2	69*	-21
CCc1ccc(OCC(=O)N/N=C(\C)c2ccc(O)cc2O)cc1	-7	0	-4	45*	-13
NS(=O)(=O)c1ccc(-c2ccc(/C=N/NC(=O)c3ccc([N+](=O)[O-])cc3)o2)cc1	5	0	1	5	1
COc1ccc(Nc2cc(C(=O)NCc3ccccc3)c3ccccc3n2)cc1OC	.	0	.	.	.
O=C(N/N=C/c1ccsc1)c1ccccn1	-5	0	-5	39*	-9
Cc1ccc(-c2nc3ccccc3o2)cc1NC(=O)Cc1ccc(Cl)cc1	.	0	.	.	-6
Cc1cc(C)n(C(=O)CN2C(=O)c3ccccc3C2=O)n1	-6	-1	-1	3	-2
O=C(O)COc1ccc2c3c(c(=O)oc2c1)CCC3	-20	0	-5	39*	2

Compound activity from PubChem.
